PubChem BioAssay AID504326 (The Scripps Research Institute Molecular Screening Center, 2011)
In all, about 340,000 compounds went through this assay and about 990 (0.29%) were called active. Rule as the data show it: active = activation above about 18%; inactive = the rest. The list comes from a sample in which actives are over-represented; it also holds similar structures and randomly drawn compounds.

Target: Mu-type opioid receptor (Homo sapiens) + Delta-type opioid receptor (Homo sapiens) (UniProt P35372+P41143)
Test: agonists of OPRM1-OPRD1 heterodimerization, primary screen, cell-based, luminescence (AID 504326);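 also: 0% = vehicle-treated cells and 100% = reference agonist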
Conditions: cells, at 9.3 µM, hits give high values

Chain of Mu-type opioid receptor (Homo sapiens) + Delta-type opioid receptor (Homo sapiens) (P35372 whole entry, looked up): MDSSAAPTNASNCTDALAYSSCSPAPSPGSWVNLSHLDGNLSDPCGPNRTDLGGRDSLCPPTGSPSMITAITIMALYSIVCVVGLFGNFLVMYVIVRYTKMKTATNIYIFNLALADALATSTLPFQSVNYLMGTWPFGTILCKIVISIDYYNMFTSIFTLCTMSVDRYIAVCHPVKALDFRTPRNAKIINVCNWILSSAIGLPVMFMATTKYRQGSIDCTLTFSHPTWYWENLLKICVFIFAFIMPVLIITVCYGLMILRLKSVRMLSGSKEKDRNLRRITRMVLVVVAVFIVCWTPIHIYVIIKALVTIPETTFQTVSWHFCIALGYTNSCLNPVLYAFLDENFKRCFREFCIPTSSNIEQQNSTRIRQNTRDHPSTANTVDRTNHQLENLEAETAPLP
Chain of Mu-type opioid receptor (Homo sapiens) + Delta-type opioid receptor (Homo sapiens) (P41143 whole entry, looked up): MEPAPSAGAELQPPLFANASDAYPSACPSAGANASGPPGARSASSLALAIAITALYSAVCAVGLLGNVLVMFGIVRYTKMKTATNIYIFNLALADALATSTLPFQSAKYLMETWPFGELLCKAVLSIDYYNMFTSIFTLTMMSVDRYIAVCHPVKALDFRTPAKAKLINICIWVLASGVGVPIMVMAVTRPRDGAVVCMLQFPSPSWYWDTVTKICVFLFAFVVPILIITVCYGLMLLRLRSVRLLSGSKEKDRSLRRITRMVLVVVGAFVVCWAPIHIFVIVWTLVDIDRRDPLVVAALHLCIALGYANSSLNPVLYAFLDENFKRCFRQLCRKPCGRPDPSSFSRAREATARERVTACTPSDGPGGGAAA

activation, inactive:
CCN(CC)C(=O)CC1(c2ccccc2OC)CCOC(C(C)C)C1 (configuration not stated) -2.63%, Nc1c(Cl)cc(S(N)(=O)=O)cc1S(N)(=O)=O -5.23%, COCCCNC(=O)Cn1cc(/C=C(\C#N)C(=O)N2CCN(c3ccccc3)CC2)c2ccccc21 -0.49%, CN(C(=O)c1ccc(NC(=O)Cc2cccc(NC(=O)C3CCN(C(=O)c4ccccc4)CC3)c2)cc1)C1CC1 -0.88%, CC(C)NS(=O)(=O)c1ccc(NC(=O)C2CCCCC2)cc1 -1.18%, O=C(Nc1ccncc1)c1cc(-c2ccccn2)nc2ccc(Br)cc12 -0.71%, COc1ccc(NC(=O)CCC(=O)Nc2cc(OC)c(NC(=O)c3ccco3)cc2OC)c(OC)c1 0.82%, Cc1ccc(CCN2CC(C(=O)NCCc3ccccc3)CC2=O)cc1 (configuration not stated) -2.88%, COc1ccc(Cc2nnc(N/N=C/c3ccccc3O)[nH]c2=O)cc1OC -0.28%, COCCOC1CCN(C(=O)c2ccc(OC)c(OC3CCN(C(C)C)CC3)c2)CC1 -3.67%, COc1cc(/C=N/NC(=O)Cc2ccccc2)cc(OC)c1OC -1.52%, COCCNC(=O)C(c1ccc(C)cc1)N(C(=O)CCC(=O)Nc1ccccn1)c1cccc(C)c1 (configuration not stated) -0.25%, C=CCOc1ccc(/C=C/C(=O)OC(C)C(=O)Nc2ccc(NC(C)=O)cc2)cc1 (configuration not stated) -0.11%, CC1CN(CCCOc2ccccc2-c2ccccc2)CC(C)O1 (configuration not stated) 4.64%, O=[N+]([O-])c1ccc(N2CCSCC2)cc1O 0.34%, CCOc1ccc(-c2c(C)n([O-])c3c([n+]2=O)CCCC3)cc1 -0.63%, CCOC(=O)CC(NC(=O)C1c2ccccc2Oc2ccccc21)c1ccc(C)cc1 (configuration not stated) -2.87%, CC(=O)c1ccc(S(=O)(=O)Nc2ccc(C(=O)NCC(c3ccccc3)N(C)C)cc2)cc1 (configuration not stated) 0.68%, CS(=O)(=O)N(C(=O)NC(=O)NC1CCS(=O)(=O)C1)C1CCCCC1 (configuration not stated) 1.27%, COc1cc(C(=O)OCC(=O)NC23CC4CC(CC(C4)C2)C3)cc(OC)c1OC -1.44%, CCc1ccc(N(CC(=O)NCc2cccnc2)S(=O)(=O)c2ccccc2)cc1 -1.13%, COc1cccc(CNc2nc(C(F)(F)F)nc3ccccc23)c1 5.18%, Cc1c(C(=O)c2cccc([N+](=O)[O-])c2)c2ccccn2c1CCC#N -2.59%, Cc1ccc(N=C2NC(=O)c3cccc([N+](=O)[O-])c32)cc1 -1.31%, COC(=O)Cn1nc(-c2ccccc2)c2cc(Cl)ccc21 -1.42%, Cc1ccc(C(=O)NCC(c2cccs2)N(C)C)cc1S(=O)(=O)N1CCOCC1 (configuration not stated) 7.26%, CCN(CC(=O)Nc1ccc(S(=O)(=O)N2CCCC2)cc1)CC(=O)Nc1cccc(OC)c1 -3.32%, Cc1cc(C)c2c(=O)[nH]c(SCC(=O)Nc3ccc(Br)cc3)nc2n1 2.08%, Cc1ccc(N2C(=O)N3[C@@H]4c5ccccc5OC[C@@H]4[C@@H](c4ccccc4)[C@@]3(C)C2=O)cc1 -1.07%, COc1ccc(C(=O)Nc2cc(C)ccc2NC(=O)COc2ccccc2)cc1 0.51%, O=C1C=C(NS(=O)(=O)c2ccccc2)C(=O)c2ccccc21 1.48%, CCN(CC)P(=O)(Nc1ccc(SC(F)F)cc1)c1ccc(N(C)C)cc1NC(=O)c1ccco1 (configuration not stated) -0.5%, O=C(Nc1ncccc1O)c1ccc(S(=O)(=O)N2CCCCCC2)cc1 -4.61%, COCCCNc1nc2c(-c3cccc(C(F)(F)F)c3)nnn2c2ccccc12 -0.55%, CN(C)CCNC(=O)Cc1ccc([N+](=O)[O-])cc1 -3.71%, CCOc1cc(S(=O)(=O)NC2CC(C)(C)NC(C)(C)C2)ccc1F -2.58%, CCn1c(SCC(=O)Nc2ccc(C)cc2)nc2nc3c(cc2c1=O)CCCC3 -0.65%, CCOC(=O)Cc1ncccc1C(=O)Nc1ccc(OC(F)(F)F)cc1 -3.8%, CCC(C(=O)OCC(=O)Nc1ccccc1-c1ccccc1)c1ccccc1 (configuration not stated) 12.4%, C[C@H]1CCC(=O)N([C@H](CSc2ccccc2)Cc2ccccc2)CC1 2.5%, O=C(NCc1ccccn1)c1cnc2sccn2c1=O -2.49%, CCOC(=O)c1ccccc1OC(=O)Oc1ccccc1C(=O)OCC -2.83%, C[C@H]1CC[C@]2(O[C@@H](CCO)C[C@@H](O)[C@@H]2O)O1 3.63%, Cc1ccc(NC(=O)COc2ccc(/C=C3/NC(=O)NC3=O)cc2)cc1 2.37%, CCOc1ccc(Br)cc1S(=O)(=O)Nc1ccc(C(=O)OC(C)C(=O)N(C)c2ccccc2)cc1 (configuration not stated) 2.35%, CC(OC(=O)c1ccc([N+](=O)[O-])cc1)C(=O)NCC1CCCCC1 (configuration not stated) 0.26%, CCN1C(=NCCc2cccnc2)N[C@@H](c2ccccc2)C(C(=O)OC)=C1C 0.22%, O=C(/C=C/c1cnc2ccccc2n1)NC1CCCCCC1 -1.86%, CCOC(=O)N1CCN(c2c(NCCN3CCN(c4ccccc4F)CC3)c(=O)c2=O)CC1 -1.83%, O=C1CC[C@H](O)CCN1[C@H](CSc1ccc(Br)cc1)Cc1ccccc1 -1.02%, CCc1ccc(NC(=O)CS(=O)CC(=O)N2CCN(c3ccccc3F)CC2)cc1 (configuration not stated) -0.39%, CCc1ccc(NC(=O)COC(=O)c2cccs2)cc1 0.52%, CCn1nnnc1SCC(=O)Nc1ccc(N(C)C)cc1 -1.37%, CC(NC(=O)c1ccccc1)C(=O)Nc1ccccc1 (configuration not stated) -3.96%, COC(=O)C1=NNC2(c3ccc(C)cc3)C(=O)N(c3cccc(C)c3C)C(=O)C12 (configuration not stated) -4.85%, O=C(NCCc1ccccc1)c1c[nH]c2ccc(F)cc2c1=O -1.1%, CN(C)c1ccc(/C=C2\NC(=S)N(Cc3ccccc3)C2=O)cc1 0.84%, Cc1ccc(Nc2nc(Cl)c(C=O)s2)cc1 4.48%, CC(=O)Nc1ccc(S(=O)(=O)N(C)c2ccc(OCC(=O)OCC(=O)N3CCCCC3)cc2)cc1 -0.7%, Cc1ccc(C2C(C#N)C(C#N)N3CCCN23)cc1 (configuration not stated) 0.61%, CN(C)CCCN(C(=O)c1ccc(S(=O)(=O)N2CCCCCC2)cc1)c1nc2ccc(Br)cc2s1 1.54%, Cc1c(NC(=O)C(C)OC(=O)c2c3c(nc4ccccc24)CCC(C)C3)c(=O)n(-c2ccccc2)n1C (configuration not stated) -2.46%, CCCN1Cc2cccc(C(=O)NCc3ccccc3)c2C1=O -0.19%, O=C(NCCc1ccc2c(c1)OCCO2)c1cc2ccccc2o1 -0.68%, CC(=O)N1CCN(C(=O)C2(NC(=O)Nc3ccc(C)cc3)CCCCC2)CC1 -2.72%, COc1cccc(NC(=O)c2ccccc2N(Cc2ccccc2)S(C)(=O)=O)c1 -3.67%, CN(CC(=O)NCc1cccnc1)S(=O)(=O)c1cc(Cl)ccc1Cl -3.02%, Cc1cccc(Oc2c([N+](=O)[O-])c(=O)n(C)c3ccccc23)c1 1.78%, COc1ccc(CNC(=O)c2cc(C(=O)C3CC3)c[nH]2)cc1 -1.28%, O=C(NCc1ccccn1)Nc1ccc(Cl)cc1 -2.12%, COc1ccc(NC(=O)CN2C(=O)COc3ccc(S(=O)(=O)N4CCOCC4)cc32)c(OC)c1 -1.21%

activation, active:
O=C(CCl)N(Cc1cccc([N+](=O)[O-])c1)c1cccc(Cl)c1 31.3%, COc1cc(/C=N/NC(=O)Nc2ccccc2)ccc1OCCOc1ccccc1C 28%, N#C/C(=C(/O)COc1cccc2ccccc12)c1nc2ccccc2[nH]1 20.5%, CN1CCN(c2ccc([N+](=O)[O-])c(Sc3nc4ccccc4[nH]3)c2)CC1 55.9%, CCC(C(=O)OCC(=O)Nc1ccc(C(=O)Nc2ccc(OC)cc2)cc1)c1ccccc1 (configuration not stated) 19.4%, Cc1ccc(NC(=S)NC(NC(=O)Cc2cccc3ccccc23)C(Cl)(Cl)Cl)cc1 (configuration not stated) 43.3%, COc1ccc(-n2nnnc2-c2nc3ccccc3s2)cc1 20.4%, N#C/C(=C(/O)COC(=O)COc1ccc(Cl)cc1)c1nc2ccccc2[nH]1 24.4%, O=C(NCc1cn2ccsc2n1)Nc1ccc(Cl)cc1 30.4%, CC1CCCN(CCOCCOc2ccccc2-c2ccccc2)C1 (configuration not stated) 18.4%, CN(CC(=O)Nc1ccc(Cl)cc1)C(=O)c1ccc(COc2ccccc2)cc1 22.2%, Cc1ccc(OCC(=O)Nc2ccc(NC(=O)c3cccs3)cc2)c(C)c1 19.7%, C=C(C)COc1ccc(-c2n[nH]c(C)c2-c2ccccc2)c(O)c1 20.9%, Cc1ccc(O)c(NC(=S)NC(=O)COc2ccc(Br)cc2)c1 22.7%, COc1ccc(C2Nc3ccccc3C(=O)N2c2ccc(F)cc2)cc1Cn1nnc2ccccc21 (configuration not stated) 29.4%, COc1ccc(C(CCN(Cc2ccc(OC)c(OC)c2)C(=O)CCl)c2ccccc2)cc1 (configuration not stated) 91.3%
